Compound activity from PubChem.
Many of the other results were omitted from the sample, so hits are more common in it than they were.
Dicer inh: inhibitors of Dicer pre-microRNA processing, primary screen, biochemical, cat-ELCCA, chemiluminescence; Endoribonuclease Dicer (Homo sapiens), Q9UPY3; cat-ELCCA pre-miR-21 Dicer processing; hits give high values; z-score at 25 µM; 47,000 tested, 6% active; in the data active = z-score above about 3, passing the limit was not always enough;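 note: plate controls were vehicle for no effect and no enzyme for full effect; higher signal means more uncleaved substrate so more Dicer inhibition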
Target sequence (Q9UPY3 whole entry, looked up): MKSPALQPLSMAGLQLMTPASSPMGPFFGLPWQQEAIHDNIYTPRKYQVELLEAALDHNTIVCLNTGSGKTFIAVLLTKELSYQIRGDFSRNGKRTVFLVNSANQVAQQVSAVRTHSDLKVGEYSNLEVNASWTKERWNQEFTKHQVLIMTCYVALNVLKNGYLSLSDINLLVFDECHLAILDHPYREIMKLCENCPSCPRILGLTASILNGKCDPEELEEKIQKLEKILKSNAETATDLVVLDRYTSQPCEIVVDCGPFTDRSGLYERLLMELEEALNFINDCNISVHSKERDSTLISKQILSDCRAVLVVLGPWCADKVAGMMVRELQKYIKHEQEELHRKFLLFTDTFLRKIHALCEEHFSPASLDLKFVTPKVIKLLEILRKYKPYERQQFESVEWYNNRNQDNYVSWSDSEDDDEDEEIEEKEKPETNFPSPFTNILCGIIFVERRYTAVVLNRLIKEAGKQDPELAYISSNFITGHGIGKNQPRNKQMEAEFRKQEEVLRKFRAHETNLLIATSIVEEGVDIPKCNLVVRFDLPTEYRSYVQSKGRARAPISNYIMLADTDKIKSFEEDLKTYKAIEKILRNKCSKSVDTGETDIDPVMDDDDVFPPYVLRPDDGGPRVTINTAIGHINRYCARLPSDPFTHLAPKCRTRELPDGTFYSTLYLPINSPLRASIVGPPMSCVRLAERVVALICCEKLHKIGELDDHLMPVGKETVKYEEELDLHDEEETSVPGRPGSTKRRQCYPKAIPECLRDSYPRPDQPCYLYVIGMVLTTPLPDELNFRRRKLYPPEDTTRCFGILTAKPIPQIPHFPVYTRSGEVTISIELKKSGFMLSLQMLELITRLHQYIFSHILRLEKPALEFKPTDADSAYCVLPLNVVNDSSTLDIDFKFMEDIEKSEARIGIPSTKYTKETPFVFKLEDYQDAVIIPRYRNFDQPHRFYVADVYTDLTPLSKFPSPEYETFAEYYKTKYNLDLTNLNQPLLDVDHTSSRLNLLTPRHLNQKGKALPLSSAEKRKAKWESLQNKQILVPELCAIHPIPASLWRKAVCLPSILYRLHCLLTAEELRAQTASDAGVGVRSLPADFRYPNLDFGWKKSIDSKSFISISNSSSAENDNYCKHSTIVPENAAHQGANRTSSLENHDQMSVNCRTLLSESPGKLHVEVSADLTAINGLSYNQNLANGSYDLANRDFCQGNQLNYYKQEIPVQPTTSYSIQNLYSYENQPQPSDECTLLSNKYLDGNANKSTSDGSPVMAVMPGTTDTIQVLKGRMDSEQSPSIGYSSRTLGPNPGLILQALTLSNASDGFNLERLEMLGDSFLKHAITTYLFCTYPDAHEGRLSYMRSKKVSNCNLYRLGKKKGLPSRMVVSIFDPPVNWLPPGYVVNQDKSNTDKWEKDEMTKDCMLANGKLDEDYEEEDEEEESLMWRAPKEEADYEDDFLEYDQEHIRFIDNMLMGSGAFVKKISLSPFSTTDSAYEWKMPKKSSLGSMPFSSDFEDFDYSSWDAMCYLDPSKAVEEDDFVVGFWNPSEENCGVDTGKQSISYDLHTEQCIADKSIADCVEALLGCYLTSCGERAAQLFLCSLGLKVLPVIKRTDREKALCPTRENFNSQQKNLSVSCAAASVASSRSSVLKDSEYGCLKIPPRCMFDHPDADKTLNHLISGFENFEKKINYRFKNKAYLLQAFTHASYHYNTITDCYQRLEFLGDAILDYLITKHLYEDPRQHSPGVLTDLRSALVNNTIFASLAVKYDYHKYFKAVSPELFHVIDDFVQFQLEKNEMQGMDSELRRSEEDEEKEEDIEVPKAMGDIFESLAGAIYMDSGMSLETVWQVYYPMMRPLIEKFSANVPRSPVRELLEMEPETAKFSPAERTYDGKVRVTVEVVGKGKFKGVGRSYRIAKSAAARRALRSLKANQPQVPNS
The depositor's hits bear a star; ! = not confirmed by another sample.

SMILES | Dicer inh
COc1ccc(O)c(CN2CCN(Cc3ccc(Br)cc3)CC2)c1 | 5.1*
O=c1c2ccccc2nc(/C=C/c2ccc(O)cc2)n1-c1ccc(O)cc1 | 1.7
CNC(=S)NNC(=O)C1(O)CN2CCC1CC2 (stereo not given) | 0.46
Oc1ccc(Br)cc1CN1CCN(Cc2cccc(F)c2)CC1 | 7*
Cn1cncc1C(O)c1ccccc1 (stereo not given) | 0.37
Cc1nc2ccccc2c(=O)n1-c1ccc(Br)cc1 | -0.44
Cc1cc(=O)oc2cc(OC(=O)N(C)C)c(Cl)cc12 | 3.6*
Fc1cccc(Cl)c1CN1CCN(Cc2c(F)cccc2Cl)CC1 | -3.9
Cc1ccc2[nH]c(=S)n(-c3ccccc3F)c(=O)c2c1 | 5.3*
O=C(NC1CCCCC1)Oc1cc2oc(=O)sc2cc1Cl | 4.1*
C=C(C)Cc1c(C)nc(SCC(=O)C(C)(C)C)nc1OC(=O)N(C)C | 1.9
COc1cccc(-n2c(/C=C/c3ccc([N+](=O)[O-])o3)nc3ccccc3c2=O)c1 | 1.7
CCN(CC)CCn1c(NCc2ccc(Cl)cc2)nc2ccccc21 | 2.7
O=[N+]([O-])/C=C/c1cc2c(cc1[N+](=O)[O-])OCO2 | 1.3
Clc1cccc(Cl)c1NC1=NCCS1 | 2.3
O=C(c1ccco1)c1cn(Cc2c(F)cccc2Cl)c2ccccc12 | -0.97
C=CCOc1ccc(C2SCC(=O)Nc3c2c(=O)[nH]n3C(C)CC)cc1 (stereo not given) | 0.31
C[C@]12CC[C@H](O)C[C@H]1CC[C@@H]1[C@@H]2CC[C@]2(C)[C@@H](C3=CC(=O)OC3)CC[C@]12O | 0.23
O=C(NC1CC1)C(Cl)(Cl)Cl | 0.39
C#CCSc1nc2ccccc2c(=O)n1-c1ccccc1OC | 0.57
Oc1ccc(C2(c3ccc(O)cc3)CCCCC2)cc1 | 3.1*
Cc1ccc2[nH]c(=S)n(-c3ccc(Br)c(C)c3)c(=O)c2c1 | 1.7
CC1(C)SCN2C(=S)N(c3ccc([N+](=O)[O-])cc3)C(=O)C21 (stereo not given) | -1.5
CCc1ccccc1-n1c(=S)[nH]c2ccccc2c1=O | -0.47
Cc1cc(OC(=O)N(C)C)nc(SCc2c(F)cccc2Cl)n1 | 0.04
SMILES | Dicer inh
CC(=O)OC1CCC2C3C=CC4=CC(=O)C=CC4(C)C3CCC12C (stereo not given) | -0.23
O=c1[nH]c(O)c(/C=C2\C=CC=N2)c(=O)[nH]1 | 0.24
Cc1cc(C(C)(C)c2ccc(O)c(C)c2)ccc1O | 1.3
Clc1cccc(CN2CCN(Cc3ccc4c(c3)OCO4)CC2)c1 | -0.43
CC(C)CC(=O)NC1CCSC1=O (stereo not given) | 12
CC1=C(C#N)C(c2cnc[nH]2)C2=C(CCCC2=O)N1 (stereo not given) | -0.69
CSc1nc(OC(=O)N(C)C)cc(-c2ccccc2)n1 | 3.7*
Cc1ccc(CN2CCN(C(C)C)CC2)cc1 | 2.9
O=c1oc2ccccc2c2c1C(c1cccc([N+](=O)[O-])c1)c1c(c3ccccc3oc1=O)O2 | -0.29
CCCN1CCc2cc(O)cc3c2[C@H]1Cc1ccc(O)c(O)c1-3 | 4.5*
N#CC1=C(N)Oc2c(c(=O)oc3ccccc23)C1c1cccnc1 (stereo not given) | -1.2
O=C(NC1CN2CCC1CC2)c1cccc(Cl)c1 (stereo not given) | -0.41
COc1cccc(-n2c(/C=C/c3ccco3)nc3ccccc3c2=O)c1 | 0.91
C[C@@]12C[C@H](O)CCN1CCc1ccccc12 | 0.35
Cc1ccccc1NC1=NCC(C)(C)S1 | -0.96
COc1cccc(CN2CCN(Cc3cc(Br)ccc3O)CC2)c1 | 3.4*
O=C(C(Cl)Cl)N1CCSCC1 | 0.17
CCOC(=O)C1=C(N)Oc2c(c(=O)oc3ccccc23)C1c1ccc(OC)cc1 (stereo not given) | 3*
COc1ccc(Br)c(NC2=NCCS2)c1 | -0.17
CCC(C)n1[nH]c(=O)c2c1NC(=O)CSC2c1ccc(OC)cc1 (stereo not given) | -0.44
Clc1ccc(CN2CCN(Cc3ccccc3Cl)CC2)cc1 | 1.3
O=C1CC(c2cccnc2)Nc2ccc3ccccc3c21 (stereo not given) | 3.5*
O[C@H]1CC2CCC1N(Cc1ccccc1)C2 (stereo not given in full) | -0.26
Clc1cc(Cl)cc(NC2=NCCS2)c1 | 3.7*!
CC1(C)CN=C(Nc2cccc(C(F)(F)F)c2)S1 | -1.1
SMILES | Dicer inh
Clc1cccc(CN2CCN(Cc3cccc(Br)c3)CC2)c1 | 1.3
C/C(=C\c1ccc(Cl)cc1Cl)[N+](=O)[O-] | 5.3
CSc1ncccc1C1=N/C(=C\c2ccc(Cl)cc2)C(=O)O1 | -0.36
c1ccc(CCNCc2ccc3c(c2)OCO3)cc1 | -0.43
CCOC(=O)C1=C(N)OC(c2ccccc2)=C(C(=O)OCC)C12C(=O)Nc1ccccc12 (stereo not given) | -0.71
CN(C)C(=O)Oc1noc2ccc(Cl)cc12 | 0.46
Cc1ccc(-n2c(C)nc3cc(Cl)ccc3c2=O)cc1Cl | -1
Cc1ccc(-n2c(/C=C/c3ccc([N+](=O)[O-])o3)nc3ccccc3c2=O)cc1 | 3*
CC1(C)CSC(Nc2ccccc2F)=N1 | 0.9
CCCCCCn1c2ccc(C(=O)O)cc2c2cc(C(=O)O)ccc21 | 0.95
CC(C)N(C(C)C)C1N=C(c2ccccc2)c2cc(Cl)ccc2N(C)C1=O (stereo not given) | -0.6
O=c1c2ccccc2nc(/C=C/c2ccccc2)n1-c1cccc(O)c1 | 3.1*
NCCCNc1ccc([N+](=O)[O-])c2cccnc12 | 0.82
O=C1CSC(c2ccc(Br)cc2)c2c(n(C3CCCC3)[nH]c2=O)N1 (stereo not given) | -0.48
O=C(N1CCSCC1)C(Cl)(Cl)Cl | -1.3
C=CCc1c(C)nc(-c2ccc(F)c(Cl)c2)nc1OC(=O)N(C)C | -2.2
CC1(C)CN=C(NCc2ccccn2)S1 | 4*
CC(C)NCCc1c[nH]c2ccccc12 | 2.1
CC(C)(C)c1ccc(-n2c(=S)[nH]c3ccccc3c2=O)cc1 | 1.1
COc1ccc(/C=C/[N+](=O)[O-])c(OC)c1 | -0.45
O=C1CN=C(c2ccccc2)c2oc3ccccc3c2N1 | -1.2
C=CC1CC2CCN1C(C(=O)c1ccnc3ccc(OC)cc13)C2 (stereo not given) | -1.1
CNC(=O)Oc1cccc2cccnc12 | 0.15
Cc1cc(C)c(NC2=NCCS2)c(C)c1 | -0.62
Cc1cccc(C)c1NC1=NC(C)(C)CS1 | -4.6
